Assay outcomes deposited in PubChem by Broad Institute.
Tgondii IFNg: T. gondii growth inhibition under IFN-gamma. Toxoplasma gondii growth in IFN-gamma-treated host cells; active compounds read low. activity change, negative = inhibition, % (no concentration beside the values). 3.8% of 69,000 active; in the data active means activity change below about -70%, passing the limit was not always enough;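 further: host cells are HeLa cells infected with Toxoplasma gondii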
* = called active by the depositor; i = inactive; ! = not confirmed by another sample. Shown is part of a subset that was picked to be rich in hits.

SMILES	Tgondii IFNg
CCOc1ccc(C(=O)NCCc2csc(-c3ccc(OC)cc3)n2)cc1	38
CC(C)(C)c1cc(CN2CCCC(CCNS(C)(=O)=O)C2)[nH]n1 (stereo not given)	12
C[C@H]1CCCCO[C@H](CN(C)Cc2ccc(C(F)(F)F)cc2)[C@@H](C)CN([C@@H](C)CO)C(=O)c2cc(NC(=O)Nc3cccc4ccccc34)ccc2O1	i
CN(CCNC(=O)Cn1c(=O)oc2ccc(Cl)cc21)c1ccccc1	-3
CO[C@@H]1CN(C)C(=O)c2ccc(NC(=O)c3cccnc3)cc2OC[C@@H](C)N(CC2CCCCC2)C[C@H]1C	144
CN1CCn2nc(C(=O)N(C)Cc3nc4ccc(Cl)cc4[nH]3)cc2C1	56
Cc1ccc(Nc2cc(C)nc3c(C)cccc23)cc1	-59
COC(=O)Nc1nc2ccc(C(=O)c3ccccc3C(=O)OC(C)C)cc2[nH]1	-101*
COC(=O)c1c(C)c2c(c(C)c1O)OC(=O)c1c(C)c(Cl)c(O)c(Cl)c1O2	-40
COc1ccc(-c2nn(CCC#N)c(=O)[nH]2)cc1	23
OC1(c2cccc(C(F)(F)F)c2)CCN(Cc2c(F)cccc2F)CC1	-8
O=S(=O)(NCC1CCN(Cc2ccc3ccccc3n2)C1)C1CC1 (stereo not given)	17
Nc1nc(N)c(Cc2ccccc2)cc1Cc1ccccc1	160
Cc1ccc(-c2nc3c(s2)CN(S(=O)(=O)c2ccccc2Cl)CC3)cc1	-56
O=C(COc1ccc(Cl)cc1)Nc1c[nH]c(=O)[nH]c1=O	-106*
O=C(Cc1noc2ccccc12)N1CCCC(c2ccn[nH]2)C1 (stereo not given)	-17
FC(F)(F)c1ccncc1-c1ncc(-c2cccc(Cl)c2)o1	-95*
CC(=O)N1[C@H](CN2CCCC2)C[C@H]2CN(Cc3ccc(C)o3)CC[C@H]21	-80*
C=CCN1CCN(C)C(=O)C12CCN(c1cnccn1)C2 (stereo not given)	-1
CCc1noc(-c2cc(=O)n(CC(=O)NC(C)CC)c3ccccc23)n1 (stereo not given)	18
C[C@H]1C[C@H]2CN(C(=O)c3cc4ccccc4o3)CC[C@H]2O1	i
COc1cccc(C#Cc2ccc3c(c2)O[C@H](CN(C)C(=O)CN2CCOCC2)[C@@H](C)CN([C@@H](C)CO)S3(=O)=O)c1	-50
CCN(Cc1nc(C)no1)C(=O)c1cc(-c2ccccc2Cl)oc1C	-34
O=C(O)c1ccc(NC(=O)[C@H](Cc2ccc(O)cc2)NC(=O)c2ccccc2)cc1	5
COc1ccccc1N1CC(NC(=O)c2c(C)oc3c2CCCC3)CC1=O (stereo not given)	1
SMILES	Tgondii IFNg
OC(CNCc1cc2ccccc2s1)C(F)(F)F (stereo not given)	-86*
Cc1noc(C)c1NC(=O)Nc1ccc2c(c1)C(=O)N([C@@H](C)CO)C[C@@H](C)[C@@H](CN(C)S(=O)(=O)c1cccs1)OCCCC[C@@H](C)O2	3
COc1ccc(C(=O)N2c3cc4c(cc3C(C)=CC2(C)C)OCO4)cc1	-18
CS(=O)(=O)NC[C@@H]1OC[C@@H]2CN(C(=O)c3ccnnc3)CC[C@@H]21	-3
CN(C)CCCN1c2ccccc2CCc2ccccc21	-51
COc1ccc(C)cc1NC(=O)Nc1ccc(-c2nc(-c3cccc(Br)c3)co2)cc1	-50
Cc1nc2ccccc2n1CC(O)Cn1c2ccccc2c2ccccc21 (stereo not given)	-1
CC[N+](CC)(CC)CC(=O)Nc1c(C)cccc1C	18
CN(C)CCc1c[nH]c2ccc(C[C@H]3COC(=O)N3)cc12	13
O=C(O)CCCCCNS(=O)(=O)/C=C/c1ccccc1	0
CCOC(=O)[C@@H](N)CCC(=O)N[C@@H](CSCc1ccccc1)C(=O)N[C@@H](C(=O)OCC)c1ccccc1	19
CC/C=C/CC(=O)Nc1cccc(NC(=O)Cc2ccccc2)c1	-12
Cc1ccsc1CN(C)Cc1ccc(C(=O)Nc2cnn(C)c2)cc1	-84*
CC(C)(C)c1nc2ccccc2c2nnc(SCC(=O)c3ccc4c(c3)OCCO4)n12	1
Clc1ccc(SCc2ccsc2-c2ncns2)cc1	-77*
CCCN1C(=O)CCc2cc(NS(=O)(=O)c3ccc(C(F)(F)F)cc3)ccc21	-82*
O=S(=O)(c1cccs1)N1CCC2(CC1)Nc1ccc(Cl)cc1-n1cccc12	-21
CCCCc1ccc2nc(NC(=O)OC)[nH]c2c1	-32
O=C(O)CSCNC(=O)C12CC3CC(CC(C3)C1)C2	16
CC(C)CCNC(=O)c1nc(-c2cccc(F)c2)n2c1CCCCC2	-42
Cc1noc(-c2cc(=O)n(CC(=O)NCc3ccccc3)c3ccccc23)n1	38
Cc1ccc2c(c1)NC1(CCN(S(=O)(=O)c3ccc(C)c(C)c3)CC1)c1cccn1-2	29
O=C(NC(=O)c1csc(-c2ccc(C(F)(F)F)cc2Cl)n1)Nc1ccc(F)cc1	-98*
COc1ccc2c(c1)C(C)=CC(C)(C)N2S(=O)(=O)c1ccc(Cl)cc1	-93*
CC1CCCN(CCNc2nccc(C3CCCC3)n2)C1 (stereo not given)	-6
SMILES	Tgondii IFNg
C=CCn1c(=S)sc2c(N3CCN(c4ccccc4)CC3)ncnc21	-20
Cc1cccc(-c2cc3nc4c(c(=O)n3[nH]2)CCC4)c1	-100*
Cc1ccsc1C(CNC(=O)c1cnc2ccccn2c1=O)N(C)C (stereo not given)	41
CC(C)n1c(/C=C/[C@@H](O)C[C@@H](O)CC(=O)O)c(-c2ccc(F)cc2)c2ccccc21	-78*!
CCC(CNC(=O)c1cc(C)sc1NC(=O)C(C)(C)C)N1CCOCC1 (stereo not given)	0
Cc1noc(C)c1NC(=O)Nc1ccc2c(c1)C(=O)N([C@H](C)CO)C[C@@H](C)[C@@H](CN(C)Cc1ccc3c(c1)OCO3)OCCCC[C@@H](C)O2	299
COc1ccc(NC(=O)Nc2ccc(-c3nc(-c4ccccc4)co3)cc2)cc1Cl	34
Cc1cc(CSc2nc3ccccc3o2)c(C)cc1CSc1nc2ccccc2o1	-3
Cc1ccc(-c2nc(Cn3nnc(C(=O)NCCc4ccccc4)c3C)c(C)o2)cc1	-49
COc1cc(-c2coc3cc(OCc4ccccc4)c(OC)c(O)c3c2=O)cc(OCc2ccccc2)c1OC	-79*
Cc1cc(C(=O)N2C[C@@H]3C[C@@H](C(N)=O)CN3Cc3ccccc32)no1	7
CCn1c(SCc2nc(-c3ccccc3Cl)oc2C)nc2c(=O)[nH]cnc21	14
CC(Nc1nc(-c2nnc(-c3ccccc3)o2)nc2ccccc12)c1ccccc1 (stereo not given)	-94*
CC(=O)c1cc(C(=O)NCCc2nc(-c3cccnc3)n[nH]2)cs1	-36
CN=C(NC#N)NCCSCc1csc(N=C(N)N)n1	12
CC(=O)c1cc(C(=O)NCCCN2CCCc3ccccc32)cs1	-2
Oc1c(Cl)cc(Cl)cc1C1Nc2cc(Cl)c(C(F)(F)F)cc2N1 (stereo not given)	-88*
Cc1nn(CC(=O)N2CCCC3(CNC(=O)O3)C2)c(=O)c2ccccc12 (stereo not given)	11
O=C(NC1CCN(Cc2ccccc2)CC1)c1ccc(I)cc1	10
O=C(Cn1ncc2c(N3CCCCC3)ncnc21)NCc1ccco1	21
